According to PubChem BioAssay (NCI):
About 83,000 compounds went through this panel and 20% of them were active in at least one assay; those are over-represented in the sample as a whole.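 Interpretation: 100, growth as untreated; towards 0, rising growth inhibition; 0, no net growth; 0 to -100, cell death. Compounds scoring below 10 were considered active.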 Values without a mark were called inactive. Active and inactive are the calls of the source.

The molecules below were run on UO-31 renal (assay: NCI-60 one-dose screen, 48 h (100 = growth as untreated, 0 = no growth, -100 = all killed)). Conditions: 10 µM.
Method: Growth inhibition of the UO-31 human tumor cell line is measured as a screen for anti-cancer activity. Cells are grown in 96 well plates and exposed to the test compound for 48 hours. Compounds are tested at a single concentration, which is 10^-5 M for most compounds. The reported endpoint is percent growth (GI% or GIPRCNT), where numbers from 0 - 100% represent growth inhibition, and numbers from -100% - 0 represent cell death. For example, a value of 40 represents 60% growth inhibition. A value of 0 means no net growth occurred over the course of the experiment. A value of -40 indicates 40% of cells at the beginning of the experiment died by the end of the experiment. A value of -100 means all cells are dead at the end of the experiment.
NCI-60 Human Tumor Cell Lines Screen was performed using the standard one-dose NCI protocol, which is described in more detail at https://dtp.cancer.gov/discovery_development/nci-60/default.htm.
Compounds with GIPRCNT values below 10 were considered active. Activity score was based on GIPRCNT using the following formula: […]
Score is 0 for GIPRCNT values of 100 or above, 50 for GIPRCNT values of 0, and 100 for GIPRCNT values of -100.

Compound	growth
COc1ccc(-n2nnc3c(sc4ccccc43)c2=O)cc1	1.83% (active)
COc1cc(CSc2nc3ccc(C)cc3c(=O)n2-c2ccccc2)cc(OC)c1OC	24.1%
CC1=CSC2=NC(c3ccc(Cl)c(Cl)c3)=CC(c3ccc(Cl)cc3)N12 (stereo not given)	7.9% (active)
Cc1ccc(C)c(S(=O)(=O)NC2c3ccccc3Oc3ccccc32)c1	81.4%
O=CNc1c(Cl)cc2c(c1Cl)Cc1cc([N+](=O)[O-])ccc1-2	71.7%
CCCCCCCC/C=C/CCCCCCCCC1=NCCN1CCO	38.5%
COc1cc(/C=C/C(=O)c2cc(-c3ccc(F)cc3)ccc2O)cc(OC)c1OC	53.1%
Cc1nc(Nc2nc3ccccc3o2)nc(-c2cccc([N+](=O)[O-])c2)c1C(=O)Nc1ccc(F)c(Cl)c1	11.3%
COc1ccc(-c2nc3sc(-c4ccccc4)c(-c4ccccc4)n3c2/C=C/c2ccc(F)cc2)cc1	82.7%
CCc1nn2c(-c3cc(OC)c(OC)c(OC)c3)c(-c3cc(OC)c(OC)c(OC)c3)nc2s1	81.7%
C#CCNCCN1C(=O)c2ccc3c4c(ccc(c24)C1=O)C(=O)N(CCNCC#C)C3=O	29.5%
O=C(O)CCCCSCCCCC(=O)O	92.7%
O=C(Nc1ccc(CN2CCOCC2)cc1)c1ccc(-c2cc(Cl)ccc2Cl)o1	25.4%
O/N=C1\CCC2CCCCC2C1 (stereo not given)	95.5%
Cc1c(C(=O)N[C@H](CO)Cc2ccccc2)[nH]c2ccc(Cl)cc2c1=O	98.2%
COc1ccc(-c2nnc(COc3ccc(NC(=O)Nc4cccc(C(F)(F)F)c4)cc3F)o2)cc1	57.2%
CC(=O)Oc1c(C)c(C)c2c(c1C)CCC(C)(CC(=O)OCCCCCCCCCCC[P+](c1ccccc1)(c1ccccc1)c1ccccc1)O2 (stereo not given)	-5.35% (active)
O=C/C=C/c1ccc([N+](=O)[O-])cc1Cl	74.5%
C[N+]1(CC2CO2)CCCCCC1 (stereo not given)	93.4%
O=C1/C(=C/c2ccc(O)cc2)Cc2ccc(Cl)cc21	45.2%

Compound	growth
CCC1(C)OC(=O)NC1=O (stereo not given)	88.6%
O=C(NNC(=O)c1ccncc1)Nc1ccc([N+](=O)[O-])cc1	89.6%
COc1cc(C2C=C(c3ccc(Cl)c(Cl)c3)N=C3SC(C)=CN32)cc(OC)c1OC (stereo not given)	55.2%
COc1ccc2oc(=O)cc(C(c3ccc[nH]3)c3ccc[nH]3)c2c1	16.9%
Cc1ccc2nc3[nH]c(=O)[nH]c(=O)c3c(N)c2c1	54.9%
Cc1ccc(/C=C2\CN(Cc3cn(CCNc4ccnc5cc(Cl)ccc45)nn3)C/C(=C\c3ccc(C)cc3)C2=O)cc1	-78.8% (active)
COc1ccc(CCc2nc3cc(-c4c(C)noc4C)ccc3n2CCN2CCOCC2)cc1	4.71% (active)
CCOc1ccc2c(c1)CC[C@@H]1[C@@H]2CC[C@]2(C)[C@@H](O)[C@@H](O)C[C@@H]12	89.3%
O=C(Nc1ccc(OS(=O)(=O)Cc2ccccc2)cc1)C12CC3CC(CC(C3)C1)C2	78.4%
O=C(Nc1ccc(Oc2ccc(Nc3nc4ccccc4s3)cc2)cc1)Nc1ccc(Cl)c(Cl)c1	25.8%
COc1cc(C2=Nc3c/c(=C\c4c(O)[nH]c5ccc(Cl)cc45)ccc3=N2)cc(OC)c1OC	35.5%
N=C(N)c1ccc(-c2ccc(-c3ccccc3)s2)s1	-74.1% (active)
CCOC(=O)c1ccc(NC(=O)Nc2nncs2)cc1	34.1%
COc1cc(OC)cc(N2CCN(C(=O)Nc3nc4cc(F)ccc4nc3OC)CC2)c1	34.5%
COc1cc(-c2cc(-c3ccc(C)cc3)nc3nc(N)[nH]c(=O)c23)ccc1Oc1ccnc2cc(Cl)ccc12	56.3%
COc1ccc2nc(C)cc(Nc3ccc(Cl)cc3)c2c1	91.1%
COc1ccc(Nc2nc(NCc3ccccc3)c3ccccc3n2)cc1	58.9%
CCN(CC)CCCOC(=O)Nc1ccccc1Cl	91.7%
O=C(O)CNS(=O)(=O)c1ccc(OCCOc2ccc(S(=O)(=O)NCC(=O)O)cc2)cc1	85.7%
COc1ccc(-c2cc(/C=C3\C(=O)Nc4cc(Cl)ccc43)[nH]n2)cc1OC	74.6%
